These results are taken from PubChem BioAssay (EPA / NIEHS).

Usually AC50 stands for the concentration giving half of the maximal activity seen.

“And” between values parts separate entries of the source, which are not always exact repeats. Equal entries are not always repeated. Some structures have more than one record in an assay (separate samples or runs), and their calls can disagree. The source made the active and inactive calls. Rule for the calls: active = hit-call score of the fitted dose curve at least 0.9, where 1 is the maximum; inactive = score below 0.9.

The nature of this assay: BSK_3C_TissueFactor: BioMAP Diversity Plus: 3C Assay for Tissue Factor Biomarker Activity (AID 2282997). Conditions: BioMAP 3C HUVEC, tissue factor biomarker readout; actives raise or lower the signal. The protocol: BSK_3C is a cell-based, multiplexed-readout assay that uses umbilical vein endothelium, a human vascular primary cell, with measurements taken at 24 hours after chemical dosing in a 96-well plate.BSK_3C_TissueFactor is an assay component measured in the BSK_3C assay. It measures Tissue Factor antibody related to regulation of gene expression using ELISA technology.Data from the assay component BSK_3C_TissueFactor was analyzed into 1 assay endpoint. This assay endpoint, BSK_3C_TissueFactor, was analyzed with bidirectional fitting relative to DMSO as the negative control and baseline of activity. Using a type of binding reporter, gain or loss-of-signal activity can be used to understand changes in the signaling as they relate to the gene F3. Furthermore, this assay endpoint can be referred to as a primary readout, because this assay has produced multiple assay endpoints where this one serves a signaling function. To generalize the intended target to other relatable targets, this assay endpoint is annotated to the cytokine intended target family, where the subfamily is coagulation factor.
The levels of cell surface (or secreted, indicated by the prefix "s") biomarker endpoints were measured by ELISA. Overt cytotoxicity to cells in confluent adherent cultures (all systems other than the BT system) was assessed by measuring total protein levels using sulforhodamine B (SRB) staining in parallel cultures at the time of biomarker measurements, indicated as SRB endpoints. For proliferation assays for adherent cell types, individual cell types are cultured at sub-confluence and relative cell numbers quantified by SRB staining at time points optimized for each system (48 h: 3C and CASM3C systems; 72 h: BT and HDF3CGF systems; 96 h: SAg system). SRB was performed by staining cells with 0.1% SRB after fixation with 10% TCA and reading wells at 560 nm.Viability and proliferation of PBMC (T cells) was quantified by Alamar Blue reduction for the SAg and BT systems. For PBMC viability (referred to as PBMC Cytotoxicity within the assay endpoint names), cells were plated (75,000/well in a 96-well plate) and then chemical samples added for 1 h before addition of activators, SEB and TSST-1 (20 ng/mL final concentration each). Cells were incubated for 90 h. Then, Alamar Blue (20 uL/well) (Invitrogen, Cat DAL1100) was added for 6 h, and the plates were read with a fluorescence microplate reader at 546/580 nm (excitation/emission). For PBMC proliferation, cells were plated and activated as above but incubated for only 16 h prior to addition of Alamar Blue. Plates were read after 6 h.
For `C=CC(F)(F)C(F)(F)C(F)(F)C(F)(F)C(F)(F)C(F)(F)C(F)(F)C(F)(F)C=C`, the outcome was inactive.

Regarding `C=CC(F)(F)C(F)(F)C(F)(F)C(F)(F)C(F)(F)C(F)(F)C(F)(F)C(F)(F)F`, the result was inactive.

In the case of `C#C[C@]1(O)CC[C@H]2[C@@H]3CCc4cc(OC)ccc4[C@H]3CC[C@@]21C`, the result was inactive. Turning to `CC(CCl)OP(=O)(OC(C)CCl)OC(C)CCl` (stereo not given), the result was inactive. On to `O=C(O)C(F)(F)C(F)(F)C(F)F`, for which the result was inactive.

Regarding `NC(=O)C(F)(F)C(F)(F)C(F)(F)C(F)(F)F`, the result was inactive.

Regarding `C=CC/C=C/C/C=C/C/C=C/C`, the result was inactive. For `CCc1ccc(C(c2ccc(CC)cc2)C(Cl)Cl)cc1`, the outcome was inactive. For `CO[Si](OC)(c1ccccc1)c1ccccc1`, the result was inactive. As for `O=C(O)C(F)(F)C(F)(F)C(F)(F)F`, the result was inactive. The same measure, in the same setting: the same measure for `FC(F)(F)C(F)(F)C(F)(F)C(F)(F)C(F)(F)C(F)(F)CC1CO1` (stereo not given): “inactive”; for `O=C(CC(=O)C(F)(F)C(F)(F)F)C(F)(F)F`: “inactive”. `CCc1c(Br)c(Br)c(Br)c(Br)c1Br`: the AC50 was 4.73 µM (active). For the compound `CCCCCCCCC(F)(F)C(F)(F)C(F)(F)C(F)(F)C(F)(F)C(F)(F)F`, the outcome was inactive. As to `CCCCNc1ccccc1`, the result was inactive. In the case of `FC(F)(F)C(F)(F)C(F)(F)C(F)(F)C(F)(F)C(F)(F)C(F)(F)I`, the outcome was inactive. For the compound `O=C(O)C(F)(F)C(F)(F)C(F)(F)C(F)(F)C(F)(F)C(F)(F)C(F)(F)C(F)(F)C(F)(F)C(F)(F)C(F)(F)C(F)(F)F`, the outcome was inactive. Turning to `FC(F)(F)C(F)(F)C(F)(F)C(F)(F)C(F)(F)C(F)(F)C(F)(F)C(F)(F)CCS`, the result was inactive. As to `CCCCC(CC)COP(=O)(O)OCC(CC)CCCC` (stereo not given), the result was inactive. For `O=C(O)C=C(C(F)(F)F)C(F)(F)F`, the outcome was inactive. As for `O=P(O)(O)OCCC(F)(F)C(F)(F)C(F)(F)C(F)(F)C(F)(F)C(F)(F)F`, the result was inactive. As for `C=CC(=O)OCC(F)(F)C(F)(F)C(F)(F)C(F)(F)COC(=O)C=C`, the AC50 was 24.9 µM (active) and 35.5 µM (active). Take `FC1CC(F)(F)C(F)(F)C1(F)F` (stereo not given): the outcome was inactive. On to `OCCCC(F)(F)C(F)(F)C(F)(F)C(F)(F)C(F)(F)C(F)(F)C(F)(F)F`, for which the AC50 is 54.8 µM (active) and 21.6 µM (active).

Take `CC(=O)Nc1ccc(N=Nc2cc(C)ccc2O)cc1`: the result was inactive.

Regarding `FC(F)(F)C(F)(F)C(F)(F)CI`, the outcome was inactive. Turning to `Nc1ccc([N+](=O)[O-])cc1O`, the concentration at half-maximal activity (AC50) was 20 µM (active). With `O=C(Cl)C(F)(F)C(F)(F)C(F)(F)C(F)(F)C(F)(F)C(F)(F)C(F)(F)C(F)(F)F`, the result was inactive and the AC50 was 53.4 µM (active).

As for `N=C(N)C(F)(F)C(F)(F)C(F)(F)C(F)(F)C(F)(F)C(F)(F)C(F)(F)F`, the outcome was inactive.

Take `O=C(O)C(F)(F)C(F)(F)C(F)(F)C(F)(F)C(F)(F)C(F)(F)C(F)(F)C(F)(F)C(F)(F)C(F)(F)C(F)(F)C(F)(F)C(F)(F)F`: the result was inactive.

`CCCCOCCOCCOC(=O)CCCCC(=O)OCCOCCOCCCC`: the result was inactive. For `O=C(O)C(F)(F)C(F)(F)C(F)(F)C(F)(F)C(F)(F)C(F)(F)C(F)(F)C(F)(F)C(F)(F)C(F)F`, the outcome was inactive. With `C=C(C)C(=O)OCC(F)(F)C(F)(F)C(F)(F)F`, the outcome was inactive. With `FC(F)(F)C(F)(F)C(F)(F)C(F)(F)C(F)(F)C(F)(F)C(F)(F)C(F)(F)F`, the outcome was inactive.

On to `CS(C)(=O)=O`, for which the outcome was inactive.

`CCCCCCCCCCCCCCCC[N+](C)(C)Cc1ccccc1`: the AC50 is 20 µM (active). For the compound `O=C(O)C(F)(OC(F)(F)C(F)(OC(F)(F)C(F)(OC(F)(F)C(F)(F)C(F)(F)F)C(F)(F)F)C(F)(F)F)C(F)(F)F` (stereo not given), the result was inactive.

For `O=C(O)C(F)(F)C(F)(F)C(F)(F)C(F)(F)F`, the result was inactive.

In the case of `C=CC(=O)OCC(F)(F)C(F)(F)C(F)(F)C(F)(F)C(F)(F)C(F)(F)C(F)(F)F`, the outcome was inactive.
